# Measurements taken from PubChem BioAssay (EPA / NIEHS).
# Results filed as inconclusive are left out. Active and inactive are the calls of the source. How the source made its calls: active means hit-call score of the fitted dose curve at least 0.9, where 1 is the maximum; inconclusive means response in the unintended direction; inactive means score below 0.9.
# Test system: not listed separately
# Experiment: NVS_GPCR_bNPY_NonSelective: NovaScreen (NVS) G Protein-Coupled Receptor Assay for bovine Neuropeptide Y (NPY) Receptor, Non-selective Binding (AID 2283245)
# Procedure, shortened: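 Bovine hippocampal membranes incubated 1 hour with radioligand and test chemical. Bound ligand measured by filter-based scintillation counting. Single-concentration screen at 25 uM in duplicate, then concentration-response up to 50 uM.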
row,SMILES,outcome
1,CCCC(CCC)C(=O)O,inactive
2,CC(C)C(=O)Nc1ccc([N+](=O)[O-])c(C(F)(F)F)c1,inactive
3,COc1cc(C(C)C)c2c(c1)S(=O)(=O)N(COc1cc(=O)n3cccc(OCCN4CCCCC4)c3n1)C2=O,inactive

# Test system: bovine Histamine 1 Receptor (H1), gene 281231
# Experiment: NVS_GPCR_bH1: NovaScreen (NVS) G Protein-Coupled Receptor Assay for bovine Histamine 1 Receptor (H1) (AID 2283246)
# Procedure, shortened: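 Radioligand displacement on bovine cerebellar membranes, 1 h after dosing, filter-based scintillation read-out; loss of signal vs DMSO. Duplicate single-concentration screen at 25 uM, then concentration-response up to 50 uM for hits.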
row,SMILES,outcome
1,OCC(CO)(CO)CO,inactive
2,NC(=O)N1c2ccccc2C=Cc2ccccc21,inactive
3,CCCCCCCCCC,inactive

# Test system: guinea pig Leukotriene B4 Receptor (LTB4), gene 100379538
# Experiment: NVS_GPCR_gLTB4: NovaScreen (NVS) G Protein-Coupled Receptor Assay for guinea pig Leukotriene B4 Receptor (LTB4) (AID 2283247)
# Procedure, shortened: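 Radioligand displacement on guinea pig spleen membranes, filter-based scintillation counting 2 h after dosing. Primary duplicate single point at 25 uM; hits over threshold (e.g. 30% inhibition) run in concentration-response up to 50 uM, DMSO baseline.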
SMILES,AC50,outcome
O=C(NO)C1(NS(=O)(=O)c2ccc(Oc3ccc(F)cc3)cc2)CCOCC1,7.03 µM (active),
COCc1nnc(-c2ccc[n+]([O-])c2)n1-c1c(Cl)c(Cl)cc2[nH]c(=O)c(=O)[nH]c12,,inactive
CC[C@H](C)C(=O)O[C@H]1C[C@H](O)C=C2C=C[C@H](C)[C@H](CC[C@@H](O)C[C@@H](O)CC(=O)O)[C@H]21,0.328 µM (active),
Cc1nccn1-c1ccc(Sc2cccc(C3(C(N)=O)CCOCC3)c2)cc1,8.42 µM (active),

# Molecular target: guinea pig Leukotriene D4 Receptor (LTD4), CYSLTR1 (gene 100135514) (UniProt Q2NNR5)
# Sequence (Q2NNR5 whole entry, looked up): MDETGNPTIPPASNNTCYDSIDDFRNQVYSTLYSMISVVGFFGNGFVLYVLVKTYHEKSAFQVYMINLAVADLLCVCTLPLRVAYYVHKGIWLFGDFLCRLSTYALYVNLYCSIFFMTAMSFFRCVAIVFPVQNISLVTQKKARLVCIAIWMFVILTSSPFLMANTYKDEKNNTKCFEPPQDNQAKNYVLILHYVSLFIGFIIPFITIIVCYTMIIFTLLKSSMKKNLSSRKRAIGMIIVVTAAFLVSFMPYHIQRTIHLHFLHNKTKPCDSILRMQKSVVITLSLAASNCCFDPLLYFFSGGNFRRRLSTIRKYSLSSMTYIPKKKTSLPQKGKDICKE
# Experiment: NVS_GPCR_gLTD4: NovaScreen (NVS) G Protein-Coupled Receptor Assay for guinea pig Leukotriene D4 Receptor (LTD4) (AID 2283248)
# Method: (§1) NVS_GPCR_gLTD4 is a biochemical, single-readout assay that uses extracted gene-proteins from Guinea pig lung membranes in a tissue-based cell-free assay. Measurements were taken 1 hour after chemical dosing in a 48-well plate.NVS_GPCR_gLTD4 is one of one assay component(s) measured or calculated from the NVS_GPCR_gLTD4 assay. It is designed to make measurements of radioligand binding, a form of binding reporter, as detected with scintillation counting signals by Filter-based radiodetection technology.Data from the assay component NVS_GPCR_gLTD4 was analyzed into 1 assay endpoint. This assay endpoint, NVS_GPCR_gLTD4, was analyzed in the positive analysis fitting direction relative to DMSO as the negative control and baseline of activity. Using a type of binding reporter, loss-of-signal activity can be used to understand changes in the binding as they relate to the gene Cysltr1. Furthermore, this assay endpoint can be referred to as a primary readout, because the performed assay has only produced 1 assay endpoint. To generalize the intended target to other relatable targets, this assay endpoint is annotated to the gpcr intended target family, where the subfamily is rhodopsin-like receptor.
# (§2) Binding assays used specific radioligands (tritiated, iodinated) with non-radioactive competitive displacement ligands in agonist or antagonist protocols (as indicated) and various reference compounds and inhibitors to titrate specific binding to receptors and transporters. Most enzyme assays (CYPs, kinases, phosphatases, proteases, HDACs) used recombinant protein and specific substrates (fluorescence mostly, some colorimetric and radioactive) and inhibitors, followed by a biochemical separation of substrate and product. All assays for the biochemical HTS were initially run in duplicate at a single concentration (10 uM for CYP450 assays and 25 uM for all others). Assay-chemical combinations meeting a pre-defined threshold (e.g., 30% inhibition and other criteria defined below) were then run in singleton concentration-response format with maximum concentration of 20 uM for CYPs and 50 uM for all others. Each assay was run with positive and negative controls, and concurrent controls on every plate. The follow-up (secondary) screen tested active chemical-pairs in concentration series, as well as a few additional assays not tested in the primary screen, some selected negative inactives, and several cases re-run in the concentration series for confirmatory purposes.
SMILES,AC50,outcome
CCN(CC)C(=S)SSC(=S)N(CC)CC,1.24 µM (active),
CC(C)c1nnc2ccc(-c3ocnc3-c3cc(F)ccc3F)cn12,,inactive
CCCCCCCCCCCCCCCCOS(=O)(=O)O,4.26 µM (active),
COCc1nnc(-c2ccc[n+]([O-])c2)n1-c1c(Cl)c(Cl)cc2[nH]c(=O)c(=O)[nH]c12,,inactive

# Molecular target: human Serotonin, 5-Hydroxytryptamine Receptor 2A (5HT2A), HTR2A (gene 3356) (UniProt P28223)
# Sequence (P28223 whole entry, looked up): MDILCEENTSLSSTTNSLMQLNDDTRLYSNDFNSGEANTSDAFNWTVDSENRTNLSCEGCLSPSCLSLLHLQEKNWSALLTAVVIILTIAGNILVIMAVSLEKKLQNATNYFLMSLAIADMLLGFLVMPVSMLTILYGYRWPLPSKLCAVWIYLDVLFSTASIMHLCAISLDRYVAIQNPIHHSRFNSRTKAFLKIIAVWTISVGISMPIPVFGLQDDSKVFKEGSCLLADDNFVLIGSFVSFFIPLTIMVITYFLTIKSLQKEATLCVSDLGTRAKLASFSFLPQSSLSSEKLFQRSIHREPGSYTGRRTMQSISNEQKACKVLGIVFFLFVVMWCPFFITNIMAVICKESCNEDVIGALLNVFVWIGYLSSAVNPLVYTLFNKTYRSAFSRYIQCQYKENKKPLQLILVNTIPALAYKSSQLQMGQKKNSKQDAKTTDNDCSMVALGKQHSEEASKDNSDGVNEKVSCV
# Experiment: NVS_GPCR_h5HT2A: NovaScreen (NVS) G Protein-Coupled Receptor Assay for human Serotonin, 5-Hydroxytryptamine Receptor 2A (5HT2A) (AID 2283249)
# Method: as §1, with “NVS_GPCR_h5HT2A” for “NVS_GPCR_gLTD4”, “Human cortex” for “Guinea pig lung membranes”, “1.5 hours” for “1 hour”, “plate.NVS_GPCR_h5HT2A” for “plate.NVS_GPCR_gLTD4”, “NVS_GPCR_h5HT2A,” for “NVS_GPCR_gLTD4,”, “HTR2A.” for “Cysltr1.”
# Binding assays used specific radioligands (tritiated, iodinated) with non-radioactive competitive displacement ligands in agonist or antagonist protocols (as indicated) and various reference compounds and inhibitors to titrate specific binding to receptors and transporters. Most enzyme assays (CYPs, kinases, phosphatases, proteases, HDACs) used recombinant protein and specific substrates (fluorescence mostly, some colorimetric and radioactive) and inhibitors, followed by a biochemical separation of substrate and product. All assays for the biochemical HTS were initially run in duplicate at a single concentration (10 uM for CYP450 assays and 25 uM for all others). […] Each assay was run with positive and negative controls, and concurrent controls on every plate. […]
SMILES,outcome,AC50
CCCCCCCCCC,inactive,
c1ccc(C(O[C@@H]2CCCN(CCc3ccc4c(c3)OCO4)C2)c2ccccc2)cc1,,10.1 µM (active)
CCn1nc(C)c2c1C(=O)NCC(c1ccc(O)cc1)=N2,inactive,

# Test system: guinea pig Muscarinic, Peripheral (Mperiperal) Receptor, Non-selective Binding, gene 100379235
# Experiment: NVS_GPCR_gMPeripheral_NonSelective: NovaScreen (NVS) G Protein-Coupled Receptor Assay for guinea pig Muscarinic, Peripheral (Mperiperal) Receptor, Non-selective Binding (AID 2283250)
# Method: as §1, with “NVS_GPCR_gMPeripheral_NonSelective” for “NVS_GPCR_gLTD4”, “bladder” for “lung”, “plate.NVS_GPCR_gMPeripheral_NonSelective” for “plate.NVS_GPCR_gLTD4”, “NVS_GPCR_gMPeripheral_NonSelective,” for “NVS_GPCR_gLTD4,”, “Chrm3.” for “Cysltr1.”
# as §2
SMILES,outcome,AC50
CCCCCCCCN(C)C,inactive,
CCCCCCCCCC,inactive,
c1ccc(C(O[C@@H]2CCCN(CCc3ccc4c(c3)OCO4)C2)c2ccccc2)cc1,,0.0261 µM (active)
COc1cc(C(C)C)c2c(c1)S(=O)(=O)N(COc1cc(=O)n3cccc(OCCN4CCCCC4)c3n1)C2=O,,2.22 µM (active)
Cc1nccn1-c1ccc(Sc2cccc(C3(C(N)=O)CCOCC3)c2)cc1,,25 µM (active)

# Molecular target: human Serotonin, 5-Hydroxytryptamine Receptor 5A (5HT5A), HTR5A (gene 3361) (UniProt P47898)
# Sequence (P47898 whole entry, looked up): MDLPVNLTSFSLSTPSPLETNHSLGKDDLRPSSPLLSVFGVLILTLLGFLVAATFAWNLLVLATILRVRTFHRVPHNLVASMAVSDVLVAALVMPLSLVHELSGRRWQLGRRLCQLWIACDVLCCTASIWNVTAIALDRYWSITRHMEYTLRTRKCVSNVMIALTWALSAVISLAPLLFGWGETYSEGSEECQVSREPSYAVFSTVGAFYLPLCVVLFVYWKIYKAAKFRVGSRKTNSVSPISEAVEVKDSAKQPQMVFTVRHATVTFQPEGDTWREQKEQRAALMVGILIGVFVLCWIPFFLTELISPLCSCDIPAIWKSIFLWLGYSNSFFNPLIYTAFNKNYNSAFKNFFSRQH
# Experiment: NVS_GPCR_h5HT5A: NovaScreen (NVS) G Protein-Coupled Receptor Assay for human Serotonin, 5-Hydroxytryptamine Receptor 5A (5HT5A) (AID 2283251)
# Procedure, shortened: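 Cell-free radioligand displacement binding on HEK293-derived membrane protein, 1 h incubation, filter-based scintillation counting. Primary screen in duplicate at 25 uM, actives followed in concentration series; loss of signal fitted versus DMSO.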
SMILES,outcome,AC50
CCCCCCCCCC,inactive,
CCCCCCCCCCCCCCCCOS(=O)(=O)O,,20.6 µM (active)
c1ccc(C(O[C@@H]2CCCN(CCc3ccc4c(c3)OCO4)C2)c2ccccc2)cc1,,25 µM (active)
C=CCc1cc(S(=O)(=O)c2ccc(O)c(CC=C)c2)ccc1O,,25 µM (active)
O=S(=O)(O)c1ccc(N=Nc2c(O)ccc3cc(S(=O)(=O)O)ccc23)cc1,inactive,

# Molecular target: guinea pig Opioid, Kappa 1 Receptor (OpiateK), OPRK1 (gene 100135587) (UniProt P41144)
# Sequence (P41144 whole entry, looked up): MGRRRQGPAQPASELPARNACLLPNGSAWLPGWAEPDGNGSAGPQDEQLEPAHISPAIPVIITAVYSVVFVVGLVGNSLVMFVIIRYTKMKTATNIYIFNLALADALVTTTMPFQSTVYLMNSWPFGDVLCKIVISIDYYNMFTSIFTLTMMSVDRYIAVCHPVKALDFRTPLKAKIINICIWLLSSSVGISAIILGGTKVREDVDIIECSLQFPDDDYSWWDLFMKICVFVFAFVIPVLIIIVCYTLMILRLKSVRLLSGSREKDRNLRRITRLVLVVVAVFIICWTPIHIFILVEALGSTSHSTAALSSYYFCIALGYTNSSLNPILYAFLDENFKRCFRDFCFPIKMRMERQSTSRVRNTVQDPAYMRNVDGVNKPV
# Experiment: NVS_GPCR_gOpiateK: NovaScreen (NVS) G Protein-Coupled Receptor Assay for guinea pig Opioid, Kappa 1 Receptor (OpiateK) (AID 2283252);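 further: radioligand displacement from kappa opioid receptor in guinea pig cerebellar membranes; active means reduced radioligand binding relative to DMSO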
# Procedure, shortened: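 Guinea pig cerebellar membranes were incubated with a radioligand for 2 h after compound addition; bound radioactivity was read by filter-based scintillation counting. Loss of specific binding relative to DMSO baseline defined activity; primary screen at 25 uM in duplicate.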
SMILES,outcome,AC50
CCN(CC)C(=S)SSC(=S)N(CC)CC,inactive,
c1ccc(C(O[C@@H]2CCCN(CCc3ccc4c(c3)OCO4)C2)c2ccccc2)cc1,,3.06 µM (active)
CCn1nc(C)c2c1C(=O)NCC(c1ccc(O)cc1)=N2,inactive,
COc1cc(C(C)C)c2c(c1)S(=O)(=O)N(COc1cc(=O)n3cccc(OCCN4CCCCC4)c3n1)C2=O,,5.55 µM (active)
Cc1nccn1-c1ccc(Sc2cccc(C3(C(N)=O)CCOCC3)c2)cc1,,2.06 µM (active)
O=S(=O)(O)c1ccc(N=Nc2c(O)ccc3cc(S(=O)(=O)O)ccc23)cc1,inactive,
CCCOc1ccc(S(=O)(=O)N2CCN(CC)CC2)cc1-c1nc2c(CC)n(Cc3ccccn3)nc2c(=O)[nH]1,inactive,

# Molecular target: human Serotonin, 5-Hydroxytryptamine Receptor 6 (5HT6), HTR6 (gene 3362) (UniProt P50406)
# Sequence (P50406 whole entry, looked up): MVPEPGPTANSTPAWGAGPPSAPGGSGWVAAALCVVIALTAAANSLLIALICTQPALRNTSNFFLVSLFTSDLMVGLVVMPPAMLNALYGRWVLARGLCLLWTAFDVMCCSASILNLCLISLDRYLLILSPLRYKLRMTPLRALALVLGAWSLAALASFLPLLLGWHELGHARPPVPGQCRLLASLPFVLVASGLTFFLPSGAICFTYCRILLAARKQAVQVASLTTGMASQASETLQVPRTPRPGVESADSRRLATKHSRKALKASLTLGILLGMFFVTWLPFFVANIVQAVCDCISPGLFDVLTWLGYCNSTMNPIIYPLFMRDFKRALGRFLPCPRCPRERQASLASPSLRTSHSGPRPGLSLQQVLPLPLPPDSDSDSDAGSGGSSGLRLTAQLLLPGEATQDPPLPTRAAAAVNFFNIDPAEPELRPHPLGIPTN
# Experiment: NVS_GPCR_h5HT6: NovaScreen (NVS) G Protein-Coupled Receptor Assay for human Serotonin, 5-Hydroxytryptamine Receptor 6 (5HT6) (AID 2283253)
# Procedure, shortened: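 Radioligand binding to 5HT6 in HEK293-derived membranes, cell-free, 1 h after dosing; bound ligand measured by filter-based scintillation counting. Primary screen in duplicate at 25 uM; actives retested in concentration series.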
SMILES,AC50,outcome
CCN(CC)C(=S)SSC(=S)N(CC)CC,8.33 µM (active),
c1ccc2cc3ccccc3cc2c1,,inactive
CCCCCCCCN(C)C,,inactive
CCCCCCCCCC,,inactive
COCc1nnc(-c2ccc[n+]([O-])c2)n1-c1c(Cl)c(Cl)cc2[nH]c(=O)c(=O)[nH]c12,,inactive
c1ccc(C(O[C@@H]2CCCN(CCc3ccc4c(c3)OCO4)C2)c2ccccc2)cc1,25 µM (active),
CCn1nc(C)c2c1C(=O)NCC(c1ccc(O)cc1)=N2,,inactive
CC(C)C(=O)Nc1ccc([N+](=O)[O-])c(C(F)(F)F)c1,4.5 µM (active),
C=CCc1cc(S(=O)(=O)c2ccc(O)c(CC=C)c2)ccc1O,0.0408 µM (active),
COc1cc(C(C)C)c2c(c1)S(=O)(=O)N(COc1cc(=O)n3cccc(OCCN4CCCCC4)c3n1)C2=O,2.55 µM (active),

# Molecular target: human Adenosine A1 Receptor (AdoRA1), ADORA1 (gene 134) (UniProt P30542)
# Sequence (P30542 whole entry, looked up): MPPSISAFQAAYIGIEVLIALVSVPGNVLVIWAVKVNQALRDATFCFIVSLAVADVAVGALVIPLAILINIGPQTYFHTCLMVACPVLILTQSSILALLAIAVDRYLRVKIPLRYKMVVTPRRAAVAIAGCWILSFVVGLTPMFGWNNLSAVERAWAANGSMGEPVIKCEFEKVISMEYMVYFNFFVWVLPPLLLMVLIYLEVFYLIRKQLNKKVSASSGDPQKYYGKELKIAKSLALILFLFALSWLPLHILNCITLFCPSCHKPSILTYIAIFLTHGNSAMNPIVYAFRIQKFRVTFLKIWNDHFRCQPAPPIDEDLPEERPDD
# Experiment: NVS_GPCR_hAdoRA1: NovaScreen (NVS) G Protein-Coupled Receptor Assay for human Adenosine A1 Receptor (AdoRA1) (AID 2283254)
# Procedure, shortened: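 Each chemical is first tested twice at 25 uM, actives later in dilution series, against a radioligand bound to human cortex membranes; after 1 h, filter-retained counts are compared with DMSO controls, lower signal indicating displacement.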
SMILES,AC50,outcome
NC(=O)N1c2ccccc2C=Cc2ccccc21,7.33 µM (active),
CCCCCCCCCC,,inactive
COCc1nnc(-c2ccc[n+]([O-])c2)n1-c1c(Cl)c(Cl)cc2[nH]c(=O)c(=O)[nH]c12,32.2 µM (active),
c1ccc(C(O[C@@H]2CCCN(CCc3ccc4c(c3)OCO4)C2)c2ccccc2)cc1,20.7 µM (active),
CCn1nc(C)c2c1C(=O)NCC(c1ccc(O)cc1)=N2,,inactive
CC(C)C(=O)Nc1ccc([N+](=O)[O-])c(C(F)(F)F)c1,,inactive
C=CCc1cc(S(=O)(=O)c2ccc(O)c(CC=C)c2)ccc1O,3.19 µM (active),
Cc1nccn1-c1ccc(Sc2cccc(C3(C(N)=O)CCOCC3)c2)cc1,,inactive
O=S(=O)(O)c1ccc(N=Nc2c(O)ccc3cc(S(=O)(=O)O)ccc23)cc1,,inactive
CCCOc1ccc(S(=O)(=O)N2CCN(CC)CC2)cc1-c1nc2c(CC)n(Cc3ccccn3)nc2c(=O)[nH]1,6.54 µM (active),
